PubChem BioAssay (NCI)
About 83,000 compounds went through this panel and 20% of them were active in at least one assay; those are over-represented in the sample as a whole.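 Results are percent growth after 48 hours of single-concentration exposure. 100 means growth as in untreated cells, lower positive values show inhibition; negative values down to -100 show cell death.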 Values without a mark were called inactive. The source made the active and inactive calls. Rule for the calls: active = growth percent below 10; inactive = the rest.

Assays:
Experiment in all cases: NCI-60 one-dose screen, 48 h (100 = growth as untreated, 0 = no growth, -100 = all killed)
Conditions in all cases: 10 µM unless noted
[1] = tested on: HCT-15 colon
[2] = tested on: HT29 colon
[3] = tested on: SNB-75 CNS
[4] = tested on: SNB-19 CNS
[5] = tested on: U251 CNS
[6] = tested on: PC-3 prostate
[7] = tested on: SK-MEL-5 melanoma
[8] = tested on: UACC-62 melanoma
[9] = tested on: LOX IMVI melanoma
[10] = tested on: SK-MEL-28 melanoma

Structure (SMILES)	growth [1]	growth [2]	growth [3]	growth [4]	growth [5]	growth [6]	growth [7]	growth [8]	growth [9]	growth [10]
CC(C)c1ccc(C(=O)Nc2sc3c(c2C(N)=O)CCC(=O)C3)cc1	-15.7% (active)	5.66% (active)	-88.2% (active)	13%	-3.68% (active)	-44.7% (active)	-62.8% (active)	-35.7% (active)	4.43% (active)	7.57% (active)
COc1cc(-c2csc(NC(=O)c3ccc(N4CCOCC4)c(C(F)(F)F)c3)n2)cc(OC)c1OC	11%	43.2%	57.2%	62.6%	47.3%	11%	-6.45% (active)	-6.31% (active)	23.1%	36.6%
O=C(CSC(=S)n1cnnc1)NC(=O)c1ccccc1	107%	104%	95%	109%	116%	102%	109%	110%	97%	113%
O=C(O)c1ccc(-n2cc(/C=N/Nc3ccccc3)c(-c3ccc(F)cc3F)n2)cc1	51.4%	90.5%	78.2%	84.3%	85.9%	51.9%	58%	-14.3% (active)	18.5%	74.1%
N#Cc1c(-c2ccc(Cl)cc2)c(C#N)c2c(C#N)c(N)nn2c1N	88.2%	83.3%	74.8%	88.2%	87.9%	65.2%	87.9%	72.9%	76.6%	99.3%
c1cc2c(ccc3[nH]c(-c4ccc5[nH]ncc5c4)c4c(c32)CCCC4)n1	61.6%	51.7%	62.1%	44.5%	36.8%	28.4%	61.7%	54.6%	61.5%	67.3%
c1ccc(Cn2cc3c(c2)-c2oncc2CC3)cc1	26.2%	7.96% (active)	19%	35.7%	28.9%	31.9%	39.3%	23.6%	45.5%	53.9%
CC(=O)N1N=C(c2ccc(Nc3nc(Nc4ccccc4)nc(Nc4ccccc4)n3)cc2)CC1c1cccc([N+](=O)[O-])c1 (stereo not given)	110%	100%	79.7%	86.1%	97.7%	80.6%	87.4%	84%	86.9%	115%
O=C(OC(CO)C(=O)NC12CC3CC(CC(C3)C1)C2)c1ccc(Cl)cc1 (stereo not given)	99.4%	100%	102%	98.8%	96.7%	98.6%	98.3%	96.6%	101%	108%
CCOCCNC1=C(Cl)C(=O)c2ccccc2C1=O	95%	107%	57.9%	111%	100%	92.6%	67.2%	101%	70.6%	117%
CC(O)(c1ccccc1)C(c1ccccc1)C1CCCCN1 (stereo not given)	96.6%	99.3%	100%	99.5%	100%	105%	103%	95.8%	96.8%	109%
CCOC(=O)c1csc(NC(=O)COc2ccc(/C=C3\Oc4ccccc4C3=O)cc2)n1	113%	106%	81.3%	87.9%	91.1%	96.2%	98.7%	79.6%	78.3%	112%
COC(=O)c1nc(-c2ccccc2)oc1S(=O)(=O)Cc1ccccc1	62.2%	49.4%	84.8%	96.2%	94.2%	91.6%	93.4%	91.1%	61.1%	95.5%
COc1cc(-c2nccc3[nH]c(-c4ccc5cc[nH]c5c4)nc23)cc(OC)c1OC	-7.01% (active)	-37.8% (active)	18.9%	34.8%	-16.3% (active)	-0.946% (active)	-38.4% (active)	27.4%	-67.5% (active)	42.1%
Fc1cc2c(cc1Cl)N(c1ncnc3ccc(-c4ccc5n[nH]nc5c4)cc13)CC2	95.7%	95%	22.1%	80%	86.9%	71.1%	91.2%	78.7%	86%	86.9%
CCn1cc(C(=O)O)c(=O)c2cc(F)c(N3CCN(CC(=O)Nc4ccc(S(=O)(=O)Nc5nccc(C)n5)cc4)C(C)C3)c(F)c21 (stereo not given)	100%	117%	95.7%	98.7%	110%	98%	-93.3% (active)	94.2%	95.6%	107%
COc1ccc(CN2c3ccccc3Sc3ccccc32)cc1F	15.9%	-4.41% (active)	45.1%	34.6%	20.1%	21.2%	22.3%	28.5%	39.9%	56.8%
O=C(CSc1nnc(-c2cnccn2)n1-c1ccccc1)c1ccc(Cl)cc1	97.5%	94.7%	110%	101%	93.7%	87.8%	99.7%	84.9%	108%	103%
CC(=O)Oc1ccc(C)cc1C	100%	105%	70.3%	103%	103%	97%	108%	105%	97.1%	107%
COc1ccccc1N1CCCCC1	102%	101%	99.4%	95.2%	108%	98.8%	108%	96.3%	100%	102%
O=S(=O)(NCCNc1nccc(-c2c(-c3ccc(F)c(O)c3)nc3occn23)n1)c1ccc(Cl)cc1	98.9%	92.3%	85.2%	101%	93.9%	79.8%	60.9%	23.9%	45.5%	40.1%
COC(=O)c1nc(-c2ccc(C)cc2)oc1S(=O)(=O)c1cccc(OC)c1	62%	97.1%	83.3%	101%	96.5%	103%	97.8%	92.5%	57.1%	99.2%
O=C1Nc2ccc(C(=O)O)cc2/C1=N/c1nnc(Sc2ccccc2)s1	104%	115%	94.2%	102%	98%	104%	104%	99%	96.3%	112%
C=CCN=c1sc2c(n1NC(=O)c1cc3ccc1CCc1ccc(cc1)CC3)C(=O)c1ccccc1C2=O	-68.3% (active)	26.1%	-94.6% (active)	4.59% (active)	0.221% (active)	0.37% (active)	-98.5% (active)	-36% (active)	-80.3% (active)	-35.4% (active)
CN(C)CCNC(=O)c1ccc(-c2nc3ccc4[nH]ncc4c3c3c2C2CCC3C2)cc1 (stereo not given)	41.8%	34.4%	-12.4% (active)	60.9%	44.8%	19.9%	16.4%	31.3%	26.2%	46.6%
Cc1cc(N2CCCCC2)cc(C)c1-c1csc(NC(=O)c2ccncc2)n1	80.5%	69%	55.7%	59.8%	63%	48.1%	-8.97% (active)	45.1%	47.1%	64.9%
